# Compound activity deposited in PubChem by several laboratories.
# The list is not random: actives were taken first. Their share in the collection is about 1.4%.
# TNF death inh – TNF-alpha cell death inhibition in Jurkat FADD-/- cells. actives 0.068% (n = 220,000). Jurkat FADD-/- TNF necroptosis rescue, ATP luminescence, 24 h; 0 = TNF only, 100 = no-TNF cells. activation (protection from cell death), % at 10 µM. AID 463075;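 active = activation, meaning protection from cell death, of at least 50% relative to plate controls; inactive = activation below 50%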;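 also: necroptosis triggered by 40 ng/mL TNF-alpha added together with compound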
# Wee1 stabilizer – human Wee1 degradation inhibition, primary screen; actives 1.2% (n = 220,000); AID 1321; reporter increase, % at 5 µM; P30291; HeLa Luc-Wee1K328M stability, luciferase luminescence; 100% = proteasome inhibitor MG132 effect;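 active = activation above the mean of all tested compounds plus 3 SD, set per screening run, cut at about 8.8% in these data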;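 also: cells exposed to compound for 20 h before luminescence read; 0% = DMSO alone and 100% = MG132 at 30 µM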
# Target sequence (P30291 whole entry K328M): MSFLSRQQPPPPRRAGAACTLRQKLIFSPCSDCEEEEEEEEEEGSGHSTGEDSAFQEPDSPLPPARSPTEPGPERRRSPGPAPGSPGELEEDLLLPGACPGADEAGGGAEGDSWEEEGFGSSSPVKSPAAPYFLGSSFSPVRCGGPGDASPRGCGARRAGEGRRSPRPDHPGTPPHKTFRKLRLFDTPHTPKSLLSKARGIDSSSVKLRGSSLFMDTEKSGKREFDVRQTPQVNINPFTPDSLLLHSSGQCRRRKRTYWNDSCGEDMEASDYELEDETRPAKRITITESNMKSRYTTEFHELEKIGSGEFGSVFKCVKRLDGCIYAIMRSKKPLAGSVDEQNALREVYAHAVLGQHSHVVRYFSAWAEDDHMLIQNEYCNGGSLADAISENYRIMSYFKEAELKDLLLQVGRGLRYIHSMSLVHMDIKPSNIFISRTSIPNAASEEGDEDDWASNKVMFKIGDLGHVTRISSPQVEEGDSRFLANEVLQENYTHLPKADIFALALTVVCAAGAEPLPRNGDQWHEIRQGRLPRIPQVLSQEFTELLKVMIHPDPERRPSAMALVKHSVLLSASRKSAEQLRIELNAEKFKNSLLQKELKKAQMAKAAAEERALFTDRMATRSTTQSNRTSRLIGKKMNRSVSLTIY
# HSV augment – increases HSV replication in cells | HSV replication augmentation in cells, fold increase | maximum fold increase | actives 0.005% (n = 220,000) | AID 1956; in the data active = maximum fold increase above about 1.5; tested in PC3 cells
# L929 necroptosis – blocks zVAD induced death of L929 cells; L929 zVAD necroptosis rescue, ATP luminescence, 24 h; with zVAD 60 µM; viability rescue, % at 10 µM; actives 0.38% (n = 220,000); AID 1377;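 active = activation, scaled between plate controls, above about 75%, limit read from the data; inactive = activation under that limit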;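 also: 0% = zVAD with DMSO and 100% = DMSO alone without zVAD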
# V-ATPase pH – yeast V-ATPase proton transport regulation by pHLuorin; S. cerevisiae, pHLuorin cytosolic pH fluorescence; response, % at 10 µM; actives 0.37% (n = 350,000); in the data active = response mostly above about 7.3%, no sharp cut-off; inactive = mostly below about 5.4%; also: actives read high
# VATPase regulator – regulators of yeast V-ATPase proton transport. AID 602197. actives 2% (n = 980). response, % at 10 µM. S. cerevisiae pHLuorin cytosolic pH. shares compounds with V-ATPase pH; in the data active = response above about 24%;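 also: plate controls were vehicle wells for no effect and positive control wells for full effect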
# The depositor's hits bear a star; i = inactive; / = no result given.
SMILES,TNF death inh,Wee1 stabilizer,HSV augment,L929 necroptosis,V-ATPase pH,VATPase regulator
COc1ccc(/C=C2\C(=O)NCC(=O)N2C)cc1,/,/,/,/,252.9*,6.5
COc1ccc(C(=O)c2c(N)sc3c2CCN(C)C3)cc1,/,/,/,/,-1.0,/
Cc1cc(C)n2nc(SCC(=O)NC(=O)c3ccccc3Cl)nc2n1,/,/,/,/,9.8*,0.9
CC(=O)NCCSC(=O)c1ccc(F)cc1,-0.2,2.4,/,0.0,-2.3,0.2
COc1ccc(CNC(=O)C(=O)NC2CCC(C)CC2)cc1 (stereo not drawn),1.1,-2.1,i,-0.1,5.4,/
CCC(=O)N1CCc2cc(Br)cc(S(=O)(=O)CCC(=O)NCC3CCCO3)c21 (stereo not drawn),-1.0,4.4,/,0.6,0.3,/
CN(Cc1nc(C(c2ccccc2)c2ccccc2)no1)CC1COCCO1 (stereo not drawn),0.1,-0.1,i,-0.2,10.8*,-5.3
COc1cc(/C=C/C(=O)NC2CCCCC2)cc(OC)c1OC,/,/,/,/,8.8*,2.5
O=C(CSc1ncnc2c1oc1ccccc12)Nc1nccs1,2.5,8.8,/,-0.3,-1.1,/
CN(Cc1ccccc1)C(=O)C1CCCN1S(=O)(=O)c1ccc(Cl)cc1 (stereo not drawn),/,/,/,/,-2.7,/
COc1ccccc1CNC(=O)COC(=O)CCC(=O)c1cccs1,-1.6,2.4,i,0.5,0.7,/
COc1ccc(NC(=S)N2CCN(C/C=C/c3ccccc3)CC2)c(OC)c1,0.2,-1.9,i,1.1,12.3*,-0.7
COc1ccc(/C=C2/SC(=O)N(CCC(=O)Nc3ccc(C)cc3)C2=O)cc1OC,-0.1,-0.2,i,-0.1,/,/
CCc1c(C(=O)OCc2ccccc2)[nH]c(C)c1C,-0.2,1.7,i,68.4,-1.8,/
O=C(CCC(=O)c1ccc(F)cc1)NCC1(N2CCCCC2)CCCCC1,/,/,/,/,-1.1,-1.6
CCn1c(Cc2ccccc2)n[nH]c1=S,1.8,-1.6,i,1.4,-1.7,/
CN(C)c1cccc(C(=O)Nc2cccc(F)c2)c1,-1.8,1.6,i,0.9,0.6,/
COc1cccc(S(=O)(=O)N(C)C[C@H]2OCc3cnnn3CCCC(=O)N([C@@H](C)CO)C[C@@H]2C)c1,/,/,/,/,3.4,/
CCOC(=O)c1ccc(NC(=O)COc2ccccc2CNCCc2ccccc2)cc1,-5.3,-1.6,i,10.0,13.5*,-1.3
CSc1ncccc1C(=O)N1CCN(S(=O)(=O)c2ccc3ccccc3c2)CC1,/,/,/,/,10.3*,0.8
CN(CC(=O)Nc1ccc(F)cc1[N+](=O)[O-])Cc1ccccc1,0.7,-2.4,i,3.3,7.9*,-0.4
CC(=O)c1cc(C(=O)N2CCc3c([nH]c4ccccc34)C2CC(C)C)[nH]n1 (stereo not drawn),2.1,-0.2,i,2.3,-0.3,/
Cc1cccc(C)c1NC(=O)CNC(=O)c1cccnc1,/,/,/,/,0.4,/
O=C(O)c1cc(-c2ccc(Cl)c(Cl)c2)n(-c2ccc(F)cc2)n1,/,/,/,/,12.5*,1.2
COc1cc(C(=O)NCCOc2cccc3cccnc23)cc(OC)c1OC,-5.3,2.1,i,12.1,15.3*,-0.6
SMILES,TNF death inh,Wee1 stabilizer,HSV augment,L929 necroptosis,V-ATPase pH,VATPase regulator
Cc1ccc(C(=O)NCCOc2cccc3cccnc23)cc1Cl,0.4,-0.8,i,3.2,6.5,/
Cn1c(=NC(=O)C(C)(C)C)sc2cccc(F)c21,-2.9,-1.8,i,1.4,0.5,/
CC(=O)C1=C(O)C(CSCc2ccccc2)N(C)C1=O (stereo not drawn),/,/,/,/,-3.6,/
CCOC(=O)N=Nc1c(O)n(C)c2ccccc12,0.8,7.2,i,1.0,0.4,1.6
CCc1ccccc1N(C)S(=O)(=O)c1ccc2[nH]cc(C(=O)N3CCc4ccccc43)c(=O)c2c1,-1.8,-1.0,i,/,21.6*,8.4
O=C(NNS(=O)(=O)c1ccccc1[N+](=O)[O-])c1ccccc1Cl,-0.1,2.3,i,0.8,11.8*,-1.7
O=S(=O)(O)c1ccc(N=Nc2ccccc2)cc1,-0.3,-1.8,i,0.4,-0.7,/
CN(CC(=O)Nc1ccc(N2CCOCC2)cc1)C(=O)CC(c1ccccc1)c1ccccc1,-1.1,10.1*,i,0.8,11.7*,2.4
CC1=CN2C(=N)/C(=C/c3ccco3)C(=O)N=C2S1,0.5,3.8,i,5.2,-3.1,/
O=C(COc1ccc2ccccc2c1)Nc1nc2ccccc2[nH]1,3.5,-2.2,i,0.5,10.7*,-3.9
CN1CCN(C(=S)NC(=O)c2ccco2)CC1,-0.3,-0.1,i,2.0,11.1*,0.4
CCOC(=O)C1C(C(=O)OC)=C(c2ccc(OC)cc2)c2ccc(OC)cc2N1S(=O)(=O)C(F)(F)F (stereo not drawn),/,/,/,/,8.0*,3.5
COc1cccc(NC(=O)CN(C)C(=O)CC(C)c2ccccc2)c1 (stereo not drawn),/,/,/,/,1.2,/
COc1ccc(-c2c(-c3ccc(OC)c(F)c3)c3ccccc3n2C)cc1,/,/,/,/,21.3*,3.2
C[C@H](CO)N1C[C@H](C)[C@@H](CN(C)S(=O)(=O)c2ccc(C#N)cc2)OCc2cnnn2CCCC1=O,/,/,/,/,4.1*,1.7
Cc1ccc(S(=O)(=O)n2cnc3ccccc32)cc1[N+](=O)[O-],/,/,/,/,4.8,/
COc1cccc(C2C(C(=O)c3cc4ccccc4o3)=C(O)C(=O)N2CCN(C)C)c1OC (stereo not drawn),-0.4,-4.3,i,0.0,13.0*,0.9
Cc1cccc(N(C)S(=O)(=O)c2ccc3[nH]cc(C(=O)N4CCOCC4)c(=O)c3c2)c1,0.8,-1.1,i,0.3,1.9,/
O=[N+]([O-])C1C(c2ccccc2)C12c1ccccc1-c1ccccc12 (stereo not drawn),/,/,/,/,-3.3,/
Cc1cc2c(c(=O)n1Cc1cccnc1)C(c1ccc(F)cc1)C(C#N)=C(N)O2 (stereo not drawn),-1.5,-3.4,i,0.0,12.1*,-3.5
COC(=O)C1=NNC(C(=O)OC)C1c1ccccc1 (stereo not drawn),/,/,/,/,16.9*,-0.7
CCc1nc(SCC(=O)Nc2nccs2)c2oc3ccccc3c2n1,1.0,-0.8,/,0.7,10.1*,-1.4
CCNC(=S)NCc1ccc2c(c1)OCO2,1.3,-1.3,i,0.7,-2.3,/
Cc1cc(-c2nn(-c3ccccc3F)cc2CN2CCC(O)CC2)c(C)s1,4.0,1.1,i,0.4,2.8,/
N#CCSc1ccccc1NC(=O)COC(=O)CCNC(=O)c1ccc([N+](=O)[O-])cc1,/,/,/,/,2.5,/
O=C(Nc1nc2ccccc2n1CCN1CCOCC1)c1ccc(COc2ccccc2Br)o1,-1.4,4.8,i,-0.5,/,/
CNC(=O)COC(=O)/C=C/c1cccs1,-0.5,-2.5,i,-0.1,9.0*,1.3
Cc1nn(-c2ccccc2)c(Cl)c1/C=C1\C(=O)N(C)C(=S)N1C,-3.1,-1.1,i,3.8,47.2*,1.7
COc1cc(C(=O)NCc2nnc(SCC(=O)N3CCOCC3)o2)cc(OC)c1OC,0.8,3.6,i,-0.5,15.8*,-0.5
